According to the supplement of paper PMC3656093:
± gives the standard deviation of the averaged measurements. Over roughly 1,900 compounds, “CD40L-induced NF-kB luciferase activity, plate-corrected, relative to DMSO (0) and IKK inhibitor VII (-100) controls” has its median near 0.032; the lowest 2% begin near -26. The full list was thinned out, with the lowest values kept by preference.

System: BL2-NFkB-Luc
Assay: CD40L-induced NF-kB luciferase activity, plate-corrected, relative to DMSO (0) and IKK inhibitor VII (-100) controls (% normalized activity); higher = more NF-kB reporter activity (less inhibition)
Details: 9.4 µM; stimulus: tCD40L 64 ng/ml; 4.5 h
Description: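 BL2 B cells with a stable NF-kB response-element luciferase reporter (BL2-NFkB-Luc), 384-well. Cells were pre-incubated with compound at 9.4 uM for 1 h at 37 C, then stimulated with 64 ng/ml trimerized CD40L for 4.5 h; luciferase was read with Steady-Glo. Signal was normalised per plate in Genedata (median DMSO neutral control = 0, median IKK inhibitor VII at 50 uM = -100) with Assay Median plate-pattern correction; duplicate plates.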

**Q.** With `Cc1ccccc1NC(=O)c1c(C)cc(=O)oc1C` as the compound, how does the “CD40L-induced NF-kB luciferase activity” value read?
**A.** -17.1 ± 22

**Q.** `COc1ccc(CCCC(=O)O)c(C)c1` was tested. Which “CD40L-induced NF-kB luciferase activity” value did it give?
**A.** 1.85 ± 1.2

**Q.** With `C/C=C/Cn1c(SC)nc2c1c(=O)[nH]c(=O)n2C` as the compound, how does the “CD40L-induced NF-kB luciferase activity” value read?
**A.** -0.907 ± 1.9

**Q.** With `Cc1cc(O)c(C(=O)Cc2csc(C)n2)c(O)c1` as the compound, how does the “CD40L-induced NF-kB luciferase activity” value read?
**A.** 45.9 ± 3.3

**Q.** Which “CD40L-induced NF-kB luciferase activity” value does the source give for `O=C(/C=C/c1ccco1)Nc1ccccc1C(=O)O` here?
**A.** 1.64 ± 1.8

**Q.** For `CN(C)CCOc1ccccc1Cc1ccccc1`, which “CD40L-induced NF-kB luciferase activity” value is on record?
**A.** 0.196 ± 5

**Q.** `CC(C)CC(=O)OC1C(N2CCOCC2)c2c(ccc(/C=C/C(=O)N3CCOCC3)c2O)OC1(C)C` (stereo not given) was tested. Which “CD40L-induced NF-kB luciferase activity” value did it give?
**A.** -1.24 ± 1.2

**Q.** With `COc1ccc(CN2CCC(=O)NC2=O)cc1` as the compound, how does the “CD40L-induced NF-kB luciferase activity” value read?
**A.** 4.64 ± 6

**Q.** Which “CD40L-induced NF-kB luciferase activity” value does the source give for `CC(=O)OCC(=O)[C@@]1(O)[C@H](C)C[C@H]2[C@@H]3CCC4=CC(=O)C=C[C@]4(C)[C@@]3(F)[C@@H](O)C[C@@]21C` here?
**A.** -27.6 ± 1

**Q.** `C[C@]12CCC(=O)C=C1CC[C@@H]1[C@@H]2C(=O)C[C@@]2(C)[C@H]1CC[C@]2(O)C(=O)CO` was tested. Which “CD40L-induced NF-kB luciferase activity” value did it give?
**A.** -6.47 ± 2

**Q.** `CC(=O)C1=C(O)C(=O)N(CC(=O)O)C1c1ccccc1Cl` (stereo not given) was tested. Which “CD40L-induced NF-kB luciferase activity” value did it give?
**A.** 3.2 ± 3.2

**Q.** For `CC(=O)Oc1ccc(C2OC(=O)c3ccccc3N2C(C)=O)cc1` (stereo not given), which “CD40L-induced NF-kB luciferase activity” value is on record?
**A.** -32.9 ± 1

**Q.** How did the “CD40L-induced NF-kB luciferase activity” value turn out when `COc1ccc(C2=CC(=O)C=CC2=O)cc1` was run?
**A.** -5.93 ± 5.3

**Q.** For `COc1ccc2[nH]cc(C3N4CC5(C)CN3CC(C)(C4)C5=O)c2c1` (stereo not given), which “CD40L-induced NF-kB luciferase activity” value is on record?
**A.** 2.08 ± 1.7

**Q.** For `CCCC1O[C@@H]2C[C@H]3[C@@H]4CCC5=CC(=O)C=C[C@]5(C)[C@H]4[C@@H](O)C[C@]3(C)[C@]2(C(=O)CO)O1` (stereo not given in full), which “CD40L-induced NF-kB luciferase activity” value is on record?
**A.** -26 ± 0.65

**Q.** How did the “CD40L-induced NF-kB luciferase activity” value turn out when `O=C(OCCN1CCOCC1)c1cccs1` was run?
**A.** -4.77 ± 5.6

**Q.** With `Nc1cnn(C2OC(CO)C(O)C2O)c(=O)n1` (stereo not given) as the compound, how does the “CD40L-induced NF-kB luciferase activity” value read?
**A.** 6.46 ± 4.2

**Q.** With `Cc1ccc2c(c1)C(CCN)C(=O)N2Cc1ccccc1` (stereo not given) as the compound, how does the “CD40L-induced NF-kB luciferase activity” value read?
**A.** 1.33 ± 2

**Q.** How did the “CD40L-induced NF-kB luciferase activity” value turn out when `COc1cc(OC)cc(C(C)=O)c1` was run?
**A.** -2.98 ± 1.2

**Q.** With `CCC(=O)c1ccc(OCc2ccc(C(=O)OC)cc2)cc1` as the compound, how does the “CD40L-induced NF-kB luciferase activity” value read?
**A.** 47.3 ± 2.2

**Q.** Which “CD40L-induced NF-kB luciferase activity” value does the source give for `CC1(C)O[C@@H]2C[C@H]3[C@@H]4C[C@H](F)C5=CC(=O)C=C[C@]5(C)[C@@]4(F)[C@@H](O)C[C@]3(C)[C@]2(C(=O)CO)O1` here?
**A.** -23.7 ± 1.8

**Q.** With `O=C(c1cccc2ccccc12)C1CCCN(C(=O)CCN2CCCO2)C1` (stereo not given) as the compound, how does the “CD40L-induced NF-kB luciferase activity” value read?
**A.** 2.54 ± 2

**Q.** Which “CD40L-induced NF-kB luciferase activity” value does the source give for `O=C1OC(c2ccc(O)cc2)(c2ccc(O)cc2)c2ccccc21` here?
**A.** 0.943 ± 1.8

**Q.** `CCN(CC)CCCNC(=O)C1c2ccccc2Oc2ccccc21` was tested. Which “CD40L-induced NF-kB luciferase activity” value did it give?
**A.** -3.46 ± 0.27

**Q.** Which “CD40L-induced NF-kB luciferase activity” value does the source give for `COc1ccc2oc(=O)c(-c3nc(C)cs3)cc2c1` here?
**A.** 82.6 ± 9.2

**Q.** Which “CD40L-induced NF-kB luciferase activity” value does the source give for `COc1ccc(C2N3CC4(C)CN2CC(C)(C3)C4)cc1OC` (stereo not given) here?
**A.** -1.8 ± 1.9

**Q.** Which “CD40L-induced NF-kB luciferase activity” value does the source give for `COc1cc2oc(-c3ccc(O)cc3)cc(=O)c2c(OC)c1O` here?
**A.** 2.41 ± 4.4

**Q.** With `COc1ccc(CC(=O)Nc2cccc(C(=O)Nc3ccccc3C(=O)O)c2)cc1OC` as the compound, how does the “CD40L-induced NF-kB luciferase activity” value read?
**A.** -2.42 ± 3.4

**Q.** How did the “CD40L-induced NF-kB luciferase activity” value turn out when `O=c1c2ccccc2nc2n1-c1ccccc1CCC2` was run?
**A.** -5.01 ± 3.7

**Q.** How did the “CD40L-induced NF-kB luciferase activity” value turn out when `CC(=O)O[C@H]1CC[C@H]2[C@@H]3CCc4cc(O)ccc4[C@H]3CC[C@]12C` was run?
**A.** -3.39 ± 3.8

**Q.** How did the “CD40L-induced NF-kB luciferase activity” value turn out when `CC(C)c1ccc(OCc2ccc(C(=O)O)o2)cc1` was run?
**A.** -32.6 ± 4.2

**Q.** How did the “CD40L-induced NF-kB luciferase activity” value turn out when `O=C(/C=C/c1ccc(F)cc1)N1CC[C@@]2(O)CCCC[C@H]2C1` was run?
**A.** -1.13 ± 0.88

**Q.** How did the “CD40L-induced NF-kB luciferase activity” value turn out when `CCOCC(=O)Nc1ccccc1C(=O)N1CCOCC1` was run?
**A.** -5 ± 1

**Q.** Which “CD40L-induced NF-kB luciferase activity” value does the source give for `O=C(O)c1cc(-c2ccc3c(c2)OCO3)nc2ccc(Br)cc12` here?
**A.** 9.08 ± 4

**Q.** How did the “CD40L-induced NF-kB luciferase activity” value turn out when `COc1cc(C(=O)NCCc2c[nH]c3ccccc23)ccc1OCc1c(C)noc1C` was run?
**A.** 2.18 ± 3.7

**Q.** For `C=C1C2(C(=O)Nc3ccc(SC(F)F)cc3)CCC(C2)C1(C)C` (stereo not given), which “CD40L-induced NF-kB luciferase activity” value is on record?
**A.** 1.47 ± 2.7

**Q.** For `CCOc1cc(C)cc2oc(=O)cc(-c3ccccc3)c12`, which “CD40L-induced NF-kB luciferase activity” value is on record?
**A.** 3.93 ± 4.9

**Q.** For `COc1cc(C(=O)OCCn2c(=O)c3c(ncn3CCN(C)C)n(C)c2=O)cc(OC)c1OC`, which “CD40L-induced NF-kB luciferase activity” value is on record?
**A.** -3 ± 1.3

**Q.** How did the “CD40L-induced NF-kB luciferase activity” value turn out when `Nc1nnc(CSCc2ccc(Cl)cc2Cl)s1` was run?
**A.** 11.4 ± 2.5

**Q.** Which “CD40L-induced NF-kB luciferase activity” value does the source give for `COCC(C)NC(=O)c1ccc(CN2CCc3ccccc3C2)cc1` (stereo not given) here?
**A.** 7.18 ± 5

**Q.** Which “CD40L-induced NF-kB luciferase activity” value does the source give for `CC(C)Cc1ccc(C(C)C(=O)O)cc1` (stereo not given) here?
**A.** 2.3 ± 5

**Q.** With `O=C(O)c1ccc(C(=O)C(=O)c2ccccc2)cc1` as the compound, how does the “CD40L-induced NF-kB luciferase activity” value read?
**A.** -6.47 ± 15

**Q.** For `O=C(/C=C/c1ccc2c(c1)OCCCO2)c1ccc2ccccc2c1O`, which “CD40L-induced NF-kB luciferase activity” value is on record?
**A.** 44.2 ± 0.67

**Q.** Which “CD40L-induced NF-kB luciferase activity” value does the source give for `CCN(CC)C1=C(Cl)C(=O)C(Cl)C12OCCO2` (stereo not given) here?
**A.** -4.69 ± 4.8

**Q.** How did the “CD40L-induced NF-kB luciferase activity” value turn out when `O=C1C(O)CC2c3ccccc3CC3(CCCC3)N12` (stereo not given) was run?
**A.** 2.45 ± 2.2

**Q.** With `c1ccc(Nc2ccccn2)nc1` as the compound, how does the “CD40L-induced NF-kB luciferase activity” value read?
**A.** 6.17 ± 1.9

**Q.** With `CC(=O)OCC(=O)C1=CCC2C3CCC4=CC(=O)C=CC4(C)C3(F)C(OC(C)=O)CC12C` (stereo not given) as the compound, how does the “CD40L-induced NF-kB luciferase activity” value read?
**A.** -4.87 ± 4.6

**Q.** Which “CD40L-induced NF-kB luciferase activity” value does the source give for `Cc1c(OC(=O)CNC(=O)OC(C)(C)C)ccc2c3c(c(=O)oc12)CCC3` here?
**A.** 3.02 ± 3.5

**Q.** With `O=C(c1ccc(F)cc1)[C@@H]1[C@@H](C(=O)c2ccccc2)[C@@]2(C(=O)Nc3ccccc32)[C@H]2c3ccccc3C=CN12` as the compound, how does the “CD40L-induced NF-kB luciferase activity” value read?
**A.** 6.58 ± 1.4

**Q.** With `C[C@]12CCC(=O)C=C1CC[C@@H]1[C@@H]2CC[C@@]2(C)[C@H]1CC[C@]2(O)C(=O)CO` as the compound, how does the “CD40L-induced NF-kB luciferase activity” value read?
**A.** -8.87 ± 3.8

**Q.** How did the “CD40L-induced NF-kB luciferase activity” value turn out when `CCOC(=O)c1cccc(C(=O)OCC)n1` was run?
**A.** -2.95 ± 2.1

**Q.** How did the “CD40L-induced NF-kB luciferase activity” value turn out when `O=c1cnn([C@@H]2O[C@H](CO)[C@@H](O)[C@H]2O)c(=O)[nH]1` was run?
**A.** 10.5 ± 4.8

**Q.** For `CCc1cc(=O)oc2cc(OCc3nn[nH]n3)ccc12`, which “CD40L-induced NF-kB luciferase activity” value is on record?
**A.** -0.362 ± 2.4

**Q.** Which “CD40L-induced NF-kB luciferase activity” value does the source give for `O=C(Cc1ccc(Br)cc1)c1ccc(O)cc1O` here?
**A.** 32.9 ± 18

**Q.** How did the “CD40L-induced NF-kB luciferase activity” value turn out when `Nc1ccn([C@@H]2O[C@H](CO)[C@@H](O)[C@@H]2O)c(=O)n1` was run?
**A.** -30.5 ± 2.4

**Q.** For `COc1ccc(C2C(=O)c3ccccc3C2=O)cc1`, which “CD40L-induced NF-kB luciferase activity” value is on record?
**A.** 0.868 ± 0.29

**Q.** For `CC(=O)O[C@H]1C(=O)[C@@]2(C)[C@H]([C@H](OC(=O)c3ccccc3)[C@]3(O)C[C@H](OC(=O)[C@H](O)C(NC(=O)c4ccccc4)c4ccccc4)C(C)=C1C3(C)C)[C@]1(OC(C)=O)CO[C@@H]1C[C@@H]2O` (stereo not given in full), which “CD40L-induced NF-kB luciferase activity” value is on record?
**A.** -33.4 ± 1.3

**Q.** `O=C1[C@@H]2CSCN2C(=O)CN1Cc1ccc(F)cc1` was tested. Which “CD40L-induced NF-kB luciferase activity” value did it give?
**A.** -0.473 ± 5.9

**Q.** For `CCOc1cc(C=O)ccc1OCCSc1ccc(C)cc1`, which “CD40L-induced NF-kB luciferase activity” value is on record?
**A.** 8.64 ± 2

**Q.** `Cc1ccc(C(=O)COC(=O)c2cnccn2)cc1[N+](=O)[O-]` was tested. Which “CD40L-induced NF-kB luciferase activity” value did it give?
**A.** 0.896 ± 2.4

**Q.** Which “CD40L-induced NF-kB luciferase activity” value does the source give for `Cc1ccc(C(CC(=O)NCc2ccco2)c2ccc(OC(C)C)cc2)cc1` (stereo not given) here?
**A.** -5.4 ± 2.5

**Q.** With `CC1CCCC(C)N1NC(=O)c1ccc(Cl)c(S(N)(=O)=O)c1` (stereo not given) as the compound, how does the “CD40L-induced NF-kB luciferase activity” value read?
**A.** 4.34 ± 1.3

**Q.** Which “CD40L-induced NF-kB luciferase activity” value does the source give for `CC(C)C1CC(CCNCc2ccc(N(C)C)cc2)(c2ccccc2)CCO1` (stereo not given) here?
**A.** -4.73 ± 11

**Q.** With `C=CCOC(=O)C1=C(C)NC(=O)NC1/C=C/c1ccccc1OC` (stereo not given) as the compound, how does the “CD40L-induced NF-kB luciferase activity” value read?
**A.** -0.888 ± 0.046

**Q.** `O=C(COc1ccc(F)cc1)OCCN1CCOCC1` was tested. Which “CD40L-induced NF-kB luciferase activity” value did it give?
**A.** 0.903 ± 1.5
